Screening results deposited in PubChem by National Center for Advancing Translational Sciences (NCATS).
TDP1 cell CPT – DT40-hTDP1 cell growth loss with CPT. Potency, µM (series often up to 46.2 µM), for the others: top-dose activity change, negative = growth inhibition, usual class: inhibitors. 12% of 420,000 active. chicken DT40 Tdp1-/-;hTDP1 cells + 20 nM CPT, ATP luminescence, 48 h; further: nearly all actives have a fitted effect of over 55% in size
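Chicken DT40 Tdp1-/- cells stably complemented with human TDP1 were seeded at 400 cells/well in medium containing 20 nM camptothecin, exposed to pin-transferred compounds, and grown at 37 °C for at least 48 hr. Viability was read as ATP luminescence.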
TDP1 cell noCPT – qHTS for Inhibitors of human tyrosyl-DNA phosphodiesterase 1 (TDP1): qHTS in cells in absence of CPT | AID 686978, 2013 | DT40 Tdp1-/- hTDP1 cells, no CPT, ATP luminescence, 48 h | 15% of 420,000 active | Potency, µM (top dose mostly 46.2 µM), for inactives: at the top dose activity change, negative = growth inhibition, actives largely listed as inhibitors; further: nearly all actives have a fitted effect of over 55% in size
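Cells were dispensed at 400 per well, compounds added by pin tool, plates incubated ≥48 hr at 37 °C, then CellTiter-Glo added for 30 min at room temperature before luminescence reading. Line: DT40 Tdp1-/- complemented with hTDP1; camptothecin omitted.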
KB-3-1 tox – KB-3-1 parental cell cytotoxicity. 1.4% of 400,000 active. KB-3-1 viability, CellTiter-Glo ATP luminescence, 72 h. Potency, µM (series often up to 46.1 µM), most hits filed as cytotoxic. AID 1347075; further: nearly all actives have a fitted effect of over 60% in size
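Cytotoxicity measured as CellTiter-Glo luminescence after 72 h at 37 C. Compound titrations were pinned onto drug-naive KB-3-1 parental adenocarcinoma cells grown in DMEM with 10% FBS, and normalized data fitted to concentration-response curves.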
KB-V1 cytotox – KB-V1 MDR subline cytotoxicity; KB-V1 MDR cells viability, CellTiter-Glo, 72 h; Potency, µM (top dose mostly 46.1 µM), usual class: cytotoxic; 3.4% of 400,000 active; further: nearly all actives have a fitted effect of over 60% in size
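qHTS viability screen in drug-selected KB-V1 MDR cells: 72 h compound treatment at 37 degrees C, ATP luminescence end point.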
HT1080 IDH1KD tx – toxicity to HT-1080 IDH1 knockdown cells (counter line) | HT-1080 IDH1 knockdown viability, ATP luminescence, 48 h | Potency, µM (titrated, usually from 46.1 µM), for the others: at the top dose activity, negative = toxicity, actives largely listed as cytotoxic | 2% of 360,000 active | AID 686971;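 further: 0% = DMSO wells and -100% = cell-free medium wells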
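Viability of IDH1-knockdown HT-1080 fibrosarcoma cells was assessed by CellTiter-Glo after 48 h at 37 °C with titrated compound; concentration-effect curves were classified by fit quality and response size.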
HT1080NT lethal – kills 2HG-producing HT-1080-NT fibrosarcoma cells; Potency, µM (series often up to 46.1 µM), inactives show top-dose activity, negative = less viability, hits mostly cytotoxic; HT-1080-NT fibrosarcoma viability, CellTiter-Glo ATP luminescence, 48 h; 1.6% of 360,000 active; AID 686970;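 further: NT is the 2HG producing partner of a matched IDH1 knockdown line; 0% = DMSO-treated cells and -100% = media-only wells without cells; nearly all actives have a fitted effect of over 55% in size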
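Luminescent CellTiter-Glo readout after 48 hours of compound exposure at 37 degrees C defined viability of HT-1080-NT cells. Activity was normalized to DMSO wells and cell-free media wells; concentration-response curves were fitted and assigned curve classes.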
* hit, by the source's call; i = inactive; ? = inconclusive; . = not tested or not shown; [ ] = dose if it differs, or a comment. Most compounds without a hit are left out; they make up all but 19% or so of the library. The call rests on the fitted dose curve; in most records, active means well fitted curve in the direction sought with a large enough effect; inconclusive means small, poorly fitted or top-dose-only effect, or another doubt; inactive means no such curve, though single readings can be large; an effect the other way counts as inactive or inconclusive. Unless noted, on the % scale 0 is the no-effect control and ±100 the full control effect; potency means the concentration at half of the fitted maximal effect.

SMILES	TDP1 cell CPT	TDP1 cell noCPT	KB-3-1 tox	KB-V1 cytotox	HT1080 IDH1KD tx	HT1080NT lethal
Cn1cccc1Cc1nnc(SCC(=O)Nc2cccc(F)c2)n1CCc1ccccc1	23µM*	?	i	i	-14%	-1%
C=CCn1c(SC(C)C(N)=O)nc2sc(CC)cc2c1=O (stereo not drawn)	-2%	?	i	i	-10%	-10%
CC[C@]12c3[nH]c4cc(CCC(=O)N(C)C)ccc4c3CCN1C(=O)[C@@H](CC(=O)NCc1ccc(OC)c(OC)c1)C[C@@H]2C(=O)N1CCN(C(=O)c2ccco2)CC1	0%	2%	i	i	3%	6%
CCN(C[C@H]1N[C@@](C)(C(=O)OC)[C@H]2C(=O)N(Cc3ccccc3)C(=O)[C@@H]12)C(=O)Nc1ccc(Cl)cc1	?	?	i	i	-2%	-3%
COc1ccccc1-n1cnc(N)c1C(=O)c1ccccc1	9.2µM*	8.2µM*	i	i	26µM*	?
CCOC(=O)c1cc(S(=O)(=O)NCc2ccc(Cl)cc2)[nH]n1	-10%	-20%	i	i	.	.
CC(C)[C@H](NC(=O)c1c(F)cccc1F)C(=O)N1CCN(c2ccc(F)cc2)CC1	?	21µM*	i	?	16%	23%
Cc1ccc(C(=O)OCC(=O)NCc2ccc(Cl)cc2Cl)o1	?	-21%	i	i	3%	1%
COc1ccccc1N1CC(C(=O)OCC(=O)Nc2c(C)cccc2C)CC1=O (stereo not drawn)	-1%	-9%	i	?	11%	14%
COC(=O)c1scc(-c2ccc(C)cc2)c1S(=O)(=O)N1CCN(c2cccc(OC)c2)CC1	9.2µM*	5.8µM*	i	i	.	.
COC(=O)/C(=C/c1ccco1)NC(=O)c1ccccc1	3%	-14%	i	i	-2%	-5%
C=CCOc1nc2c(c(=O)n(Cc3ccc(Cl)c(Cl)c3)c(=O)n2C)n1C	16µM*	23µM*	i	?	7%	5%
Cc1nc2cc(Nc3ccncc3)ccc2s1	-11%	?	i	i	0%	-2%
CCC/C=C/c1ccc(CN2C(C(C)C)C(=O)N(Cc3cn(CCC4OCCCO4)nn3)CCS2(=O)=O)cc1 (stereo not drawn)	?	?	i	i	-17%	-4%
COc1cc(Nc2c3c(nc4ccccc24)CCCC3)cc(OC)c1OC	?	?	?	i	?	?
Cc1onc(-c2ccccc2Cl)c1C(=O)N(Cc1nc(-c2ccccc2)no1)C1CCCCC1	?	18µM*	?	18µM*	?	-8%
CCOc1ccccc1CNC(=O)CCc1c(C)nn(-c2ccc(N3CCCC3)nn2)c1C	?	21µM*	.	.	.	.
C/C(=C\C(=O)c1ccc(Br)cc1)NNC(=O)c1ccc(O)cc1	13µM*	?	?	i	-11%	-5%
Cc1c(-c2ccccc2)[n+](=O)c2c(n1[O-])CCCCC2	-10%	-10%	i	i	1%	-3%
COC(=O)c1ccc(Cn2c(C)c(C(=O)NCc3ccc(C#N)cc3)sc2=O)o1	-23%	-9%	i	23µM*	?	-11%
CCCN(CCC)C(=O)CSc1nc2ccccc2c(=O)n1C1CCCC1	13µM*	13µM*	i	7.3µM*	?	-2%
CCOc1cc2sc(N3CCC(C(=O)Nc4cc(C)cc(C)c4)CC3)nc2cc1Br	21µM*	-54%	i	i	.	.
CC1CC(C)(C)NC(=S)N1CCCC(=O)Nc1ccc(F)cc1 (stereo not drawn)	-26%	18µM*	i	?	6%	15%
O=C(NC1CCC(O)CC1)c1ccc(-c2ccc([N+](=O)[O-])cc2)o1 (stereo not drawn)	16µM*	16µM*	i	i	0%	-9%
CCOC(=O)C1(C(=O)OCC)CCN(S(=O)(=O)c2ccccc2)CC1	-2%	5%	i	?	1%	0%
SMILES	TDP1 cell CPT	TDP1 cell noCPT	KB-3-1 tox	KB-V1 cytotox	HT1080 IDH1KD tx	HT1080NT lethal
O=C(CSc1c(Cl)cccc1Cl)N1CCC(c2nc3ccccc3s2)CC1	?	21µM*	?	i	-27%	-19%
CCn1cc(C(=O)NCC(C)C)c(=O)c2cc(F)c(N3CCN(C)CC3)cc21	4%	10%	i	i	6%	1%
O=C(Nc1ccc2c(c1)OCO2)N1CCN(c2ncc(C(F)(F)F)cc2Cl)CC1	21µM*	12µM*	i	i	-18%	-25%
CCN1C(=O)/C(=C/c2cccs2)SC1=Nc1ccc(OC)cc1	7.3µM*	4.1µM*	i	i	12%	10%
CCCc1[nH]n(-c2ccc([N+](=O)[O-])cc2)c(=O)c1C(C)=NCc1ccncc1	?	?	i	i	-23%	-12%
CCN(CC)C(=O)N1CCC(NC(=O)c2ccc(C(C)(C)C)cc2)CC1	?	23µM*	i	i	-7%	-7%
CC1(C(=O)Nc2ccc3[nH]ncc3c2)CCN1C(=O)CC(c1ccccc1)c1ccccc1 (stereo not drawn)	?	?	i	i	-1%	-1%
COC(=O)c1sc2nc(C)nc(SCC(=O)Nc3sccc3C(N)=O)c2c1C	18µM*	16µM*	i	i	2%	-6%
O=[N+]([O-])c1ccc(/C=C/c2ccnc3ccccc23)c([N+](=O)[O-])c1	35µM*	20µM*	i	i	.	.
CC(C)Cn1cc(NC(=O)N2CCN(c3cccc(Cl)c3)CC2)c2ccccc2c1=O	7.3µM*	?	i	i	.	.
O=C(O)Cn1nc(-c2ccc(F)cc2)oc1=O	16µM*	?	i	i	8%	16%
Cc1nc(SCC(=O)NCC2CCCO2)[nH]c(=O)c1C (stereo not drawn)	2%	0%	i	i	3%	3%
O=C(Nc1ccc(Cl)cn1)c1cnn2c1NC(=C1CC1)C=C2C(F)F	?	-19%	i	i	.	.
Cc1nc(CC(=O)Nc2ccc(C)c(C)c2)cs1	8%	-15%	.	.	.	.
